# Reference: publication PMC7862700, “An all-to-all approach to the identification of sequence-specific readers for epigenetic DNA modifications on cytosine”
# How the values were obtained:
# Test in all cases: DAPPL (digital affinity profiling via proximity ligation, sequencing); 10 mM Tris-HCl pH 7.5, 50 mM NaCl, 1 mM DTT, 4% glycerol, room temperature, 30 min; GST-TFs on glutathione beads, 16-mer random dsDNA library, 0.1% formaldehyde crosslink after washing; high values mean tight binding
# FLI1 = target: T1, FLI1 (Homo sapiens, UniProt Q01543 1-452); settings: protein: recombinant; tags: N-terminal GST; dsDNA, one strand shown
# T1 sequence: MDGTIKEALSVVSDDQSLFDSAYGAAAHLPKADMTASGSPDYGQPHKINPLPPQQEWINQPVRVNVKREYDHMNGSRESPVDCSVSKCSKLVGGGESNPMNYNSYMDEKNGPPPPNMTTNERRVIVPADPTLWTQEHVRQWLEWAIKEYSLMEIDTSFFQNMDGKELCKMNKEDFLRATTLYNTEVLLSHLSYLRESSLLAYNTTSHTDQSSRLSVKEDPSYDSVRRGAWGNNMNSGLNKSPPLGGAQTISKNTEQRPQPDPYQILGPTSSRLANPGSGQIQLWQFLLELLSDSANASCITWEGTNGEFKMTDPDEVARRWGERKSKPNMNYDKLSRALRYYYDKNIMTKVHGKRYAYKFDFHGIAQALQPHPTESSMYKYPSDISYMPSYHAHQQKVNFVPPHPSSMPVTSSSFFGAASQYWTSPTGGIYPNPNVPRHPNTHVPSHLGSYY
# Procedure, shortened: (§1)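 Pools of DNA-barcoded human transcription factors, expressed in yeast as GST fusions on glutathione beads and combined with a tag-only sample, were incubated with 200 nmole of a 16-mer random double-stranded DNA library. Incubation took 30 min at room temperature in Tris/NaCl/DTT/glycerol buffer and was followed by washing, 0.1% formaldehyde crosslinking, proximity ligation (BsaI/T4 ligase, 1 h, 37 °C), PCR amplification and sequencing on an Illumina NextSeq500. Binding signal is the ratio of a hexamer's read frequency for a factor to its frequency for the tag-only sample.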
# ELK1 = target: T2, ELK1 (Homo sapiens, UniProt P19419 1-428); settings: protein: recombinant; tags: N-terminal GST; dsDNA, one strand shown
# T2 sequence: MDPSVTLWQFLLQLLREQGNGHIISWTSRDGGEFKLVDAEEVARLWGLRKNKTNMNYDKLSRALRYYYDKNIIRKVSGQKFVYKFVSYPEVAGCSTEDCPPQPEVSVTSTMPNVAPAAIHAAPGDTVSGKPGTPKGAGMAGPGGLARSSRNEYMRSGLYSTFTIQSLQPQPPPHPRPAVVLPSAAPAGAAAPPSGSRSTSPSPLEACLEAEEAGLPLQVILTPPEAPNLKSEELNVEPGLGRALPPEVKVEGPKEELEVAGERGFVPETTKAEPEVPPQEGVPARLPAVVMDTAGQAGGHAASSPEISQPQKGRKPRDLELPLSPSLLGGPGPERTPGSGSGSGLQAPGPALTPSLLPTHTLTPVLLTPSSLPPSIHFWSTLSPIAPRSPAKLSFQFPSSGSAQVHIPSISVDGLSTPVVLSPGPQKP
# Procedure, shortened: as §1
# GABPA = target: T3, GABPA (Homo sapiens, UniProt Q06546 1-454); settings: protein: recombinant; tags: N-terminal GST; dsDNA, one strand shown
# T3 sequence: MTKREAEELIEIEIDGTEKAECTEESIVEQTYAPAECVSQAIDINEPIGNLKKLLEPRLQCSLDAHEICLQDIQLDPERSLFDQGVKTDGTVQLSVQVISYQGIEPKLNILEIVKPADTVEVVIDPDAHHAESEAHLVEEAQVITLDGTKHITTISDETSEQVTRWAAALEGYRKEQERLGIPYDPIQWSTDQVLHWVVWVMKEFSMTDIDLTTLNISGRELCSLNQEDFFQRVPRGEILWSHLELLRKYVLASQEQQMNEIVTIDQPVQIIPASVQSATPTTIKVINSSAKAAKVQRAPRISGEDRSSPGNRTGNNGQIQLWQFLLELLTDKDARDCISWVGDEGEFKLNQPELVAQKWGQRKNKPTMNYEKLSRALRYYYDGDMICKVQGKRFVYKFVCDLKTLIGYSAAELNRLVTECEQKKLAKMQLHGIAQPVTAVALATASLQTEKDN
# Procedure, shortened: as §1
# ERG = target: T4, ERG (Homo sapiens, UniProt P11308 1-479); settings: protein: recombinant; tags: N-terminal GST; dsDNA, one strand shown
# T4 sequence: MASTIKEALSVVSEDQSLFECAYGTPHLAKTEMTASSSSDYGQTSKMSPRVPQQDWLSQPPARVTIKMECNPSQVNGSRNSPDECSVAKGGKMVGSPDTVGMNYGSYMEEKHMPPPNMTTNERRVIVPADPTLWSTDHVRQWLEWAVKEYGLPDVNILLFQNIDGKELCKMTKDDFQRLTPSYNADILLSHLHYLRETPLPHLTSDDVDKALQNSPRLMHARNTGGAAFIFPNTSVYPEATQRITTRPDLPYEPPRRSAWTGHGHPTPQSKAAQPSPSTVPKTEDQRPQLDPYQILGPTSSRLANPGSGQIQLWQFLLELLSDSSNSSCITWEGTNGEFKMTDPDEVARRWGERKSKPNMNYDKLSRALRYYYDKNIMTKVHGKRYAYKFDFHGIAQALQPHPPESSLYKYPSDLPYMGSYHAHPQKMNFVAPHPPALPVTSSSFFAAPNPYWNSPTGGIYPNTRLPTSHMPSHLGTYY
# Procedure, shortened: as §1
# ELF1 = ELF1 (Homo sapiens, UniProt P32519 1-619); settings: protein: recombinant; tags: N-terminal GST; dsDNA, one strand shown
# Sequence of ELF1 (P32519 whole entry): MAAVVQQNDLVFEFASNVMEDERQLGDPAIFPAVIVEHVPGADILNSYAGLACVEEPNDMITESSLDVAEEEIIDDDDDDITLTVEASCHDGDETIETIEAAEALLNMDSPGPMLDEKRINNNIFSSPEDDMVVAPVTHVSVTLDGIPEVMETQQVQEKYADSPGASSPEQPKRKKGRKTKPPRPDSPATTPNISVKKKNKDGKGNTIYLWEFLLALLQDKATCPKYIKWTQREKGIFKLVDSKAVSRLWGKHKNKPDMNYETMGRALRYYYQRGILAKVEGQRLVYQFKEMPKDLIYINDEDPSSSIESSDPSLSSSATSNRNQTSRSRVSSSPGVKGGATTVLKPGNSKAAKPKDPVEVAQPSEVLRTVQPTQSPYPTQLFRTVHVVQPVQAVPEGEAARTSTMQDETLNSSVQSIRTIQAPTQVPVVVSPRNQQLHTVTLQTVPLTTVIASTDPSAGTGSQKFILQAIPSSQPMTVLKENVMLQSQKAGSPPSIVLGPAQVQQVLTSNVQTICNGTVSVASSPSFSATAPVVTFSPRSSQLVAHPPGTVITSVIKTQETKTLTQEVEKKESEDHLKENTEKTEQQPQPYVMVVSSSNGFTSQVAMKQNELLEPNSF
# Procedure, shortened: as §1
# EHF = target: T5, EHF (Homo sapiens, UniProt Q9NZC4 1-300); settings: protein: recombinant; tags: N-terminal GST; dsDNA, one strand shown
# T5 sequence: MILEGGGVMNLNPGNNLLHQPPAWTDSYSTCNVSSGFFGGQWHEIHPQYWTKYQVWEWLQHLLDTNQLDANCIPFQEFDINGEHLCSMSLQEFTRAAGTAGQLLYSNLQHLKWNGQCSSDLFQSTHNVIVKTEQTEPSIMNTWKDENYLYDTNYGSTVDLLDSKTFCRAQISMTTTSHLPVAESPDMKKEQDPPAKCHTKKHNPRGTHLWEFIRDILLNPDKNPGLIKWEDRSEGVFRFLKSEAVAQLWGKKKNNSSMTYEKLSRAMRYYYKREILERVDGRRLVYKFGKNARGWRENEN
# Procedure, shortened: as §1
# SPI1 = SPI1 (Homo sapiens, UniProt P17947 1-270); settings: protein: recombinant; tags: N-terminal GST; dsDNA, one strand shown
# Procedure, shortened: as §1
# SPIB = SPIB (Homo sapiens, UniProt Q01892 1-262); settings: protein: recombinant; tags: N-terminal GST; dsDNA, one strand shown
# Sequence of SPIB (Q01892 whole entry): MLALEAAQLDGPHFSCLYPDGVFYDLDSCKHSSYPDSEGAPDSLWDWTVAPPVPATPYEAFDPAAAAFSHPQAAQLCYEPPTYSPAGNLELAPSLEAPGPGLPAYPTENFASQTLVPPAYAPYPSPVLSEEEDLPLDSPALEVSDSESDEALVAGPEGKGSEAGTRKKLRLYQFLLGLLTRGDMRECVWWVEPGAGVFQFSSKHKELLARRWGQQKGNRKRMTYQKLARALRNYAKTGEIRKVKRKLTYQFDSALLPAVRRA
# Procedure, shortened: as §1
# ELK3 = target: T6, ELK3 (Homo sapiens, UniProt P41970 1-407); settings: protein: recombinant; tags: N-terminal GST; dsDNA, one strand shown
# T6 sequence: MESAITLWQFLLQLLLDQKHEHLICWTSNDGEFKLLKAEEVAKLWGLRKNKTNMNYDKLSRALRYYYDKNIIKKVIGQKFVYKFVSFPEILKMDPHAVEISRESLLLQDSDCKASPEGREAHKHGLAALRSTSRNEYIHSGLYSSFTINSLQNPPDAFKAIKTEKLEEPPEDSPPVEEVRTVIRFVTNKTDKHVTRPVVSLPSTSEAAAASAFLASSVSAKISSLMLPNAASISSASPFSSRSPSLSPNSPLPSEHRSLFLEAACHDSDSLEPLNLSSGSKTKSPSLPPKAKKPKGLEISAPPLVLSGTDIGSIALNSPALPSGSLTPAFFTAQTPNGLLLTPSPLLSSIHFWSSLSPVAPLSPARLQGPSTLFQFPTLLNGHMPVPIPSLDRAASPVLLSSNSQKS
# Procedure, shortened: as §1
# FEV = target: T7, FEV (Homo sapiens, UniProt Q99581 1-238); settings: protein: recombinant; tags: N-terminal GST; dsDNA, one strand shown
# T7 sequence: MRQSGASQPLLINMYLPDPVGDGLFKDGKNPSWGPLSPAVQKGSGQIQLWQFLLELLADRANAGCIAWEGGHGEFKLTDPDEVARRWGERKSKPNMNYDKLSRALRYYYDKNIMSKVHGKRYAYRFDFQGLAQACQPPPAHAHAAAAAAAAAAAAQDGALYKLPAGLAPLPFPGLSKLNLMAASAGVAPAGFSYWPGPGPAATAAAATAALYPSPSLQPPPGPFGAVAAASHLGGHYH
# Procedure, shortened: as §1
# ETV5 = ETV5 (Homo sapiens, UniProt P41161 1-510); settings: protein: recombinant; tags: N-terminal GST; dsDNA, one strand shown
# Sequence of ETV5 (P41161 whole entry): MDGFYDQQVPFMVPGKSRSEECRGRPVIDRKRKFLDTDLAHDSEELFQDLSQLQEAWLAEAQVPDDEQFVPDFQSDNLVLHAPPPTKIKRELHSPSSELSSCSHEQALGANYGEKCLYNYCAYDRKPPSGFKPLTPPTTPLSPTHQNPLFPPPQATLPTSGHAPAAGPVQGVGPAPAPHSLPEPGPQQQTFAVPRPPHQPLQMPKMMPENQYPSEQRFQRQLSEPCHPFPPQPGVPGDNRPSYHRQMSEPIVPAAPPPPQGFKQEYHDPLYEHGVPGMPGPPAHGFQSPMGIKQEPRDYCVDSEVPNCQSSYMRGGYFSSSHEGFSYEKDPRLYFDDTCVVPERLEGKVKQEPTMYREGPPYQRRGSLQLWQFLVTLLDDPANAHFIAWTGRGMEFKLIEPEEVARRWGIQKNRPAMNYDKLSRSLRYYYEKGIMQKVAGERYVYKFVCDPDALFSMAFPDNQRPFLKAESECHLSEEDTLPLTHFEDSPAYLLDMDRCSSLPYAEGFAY
# Procedure, shortened: as §1
# HSF1 = HSF1 (Homo sapiens, UniProt Q00613 1-529); settings: protein: recombinant; tags: N-terminal GST; chain copies: 3; dsDNA, one strand shown
# Sequence of HSF1 (Q00613 whole entry): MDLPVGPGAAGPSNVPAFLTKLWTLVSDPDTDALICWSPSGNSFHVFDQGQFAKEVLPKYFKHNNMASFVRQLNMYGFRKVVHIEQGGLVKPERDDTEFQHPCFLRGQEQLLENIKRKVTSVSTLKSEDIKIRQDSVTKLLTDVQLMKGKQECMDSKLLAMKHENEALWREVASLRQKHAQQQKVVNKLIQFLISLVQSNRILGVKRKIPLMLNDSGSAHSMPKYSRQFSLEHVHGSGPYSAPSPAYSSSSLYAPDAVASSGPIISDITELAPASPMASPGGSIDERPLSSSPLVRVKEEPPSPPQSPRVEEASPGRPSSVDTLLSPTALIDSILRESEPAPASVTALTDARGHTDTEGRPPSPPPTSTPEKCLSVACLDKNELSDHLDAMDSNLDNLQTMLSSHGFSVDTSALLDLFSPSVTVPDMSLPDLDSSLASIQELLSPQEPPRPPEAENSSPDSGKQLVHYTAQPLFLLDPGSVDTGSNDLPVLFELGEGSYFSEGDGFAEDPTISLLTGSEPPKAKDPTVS
# Procedure, shortened: as §1
# SPIC = target: T8, SPIC (Homo sapiens, UniProt Q8N5J4 1-248); settings: protein: recombinant; tags: N-terminal GST; dsDNA, one strand shown
# T8 sequence: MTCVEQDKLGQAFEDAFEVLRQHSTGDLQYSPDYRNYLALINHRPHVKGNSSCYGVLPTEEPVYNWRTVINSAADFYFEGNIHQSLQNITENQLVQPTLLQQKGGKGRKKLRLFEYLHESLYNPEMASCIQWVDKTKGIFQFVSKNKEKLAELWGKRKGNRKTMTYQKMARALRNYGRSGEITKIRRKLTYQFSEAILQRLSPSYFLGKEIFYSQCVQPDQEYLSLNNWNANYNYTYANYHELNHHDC
# Procedure, shortened: as §1
# ELF4 = ELF4 (Homo sapiens, UniProt Q99607 1-663); settings: protein: recombinant; tags: N-terminal GST; dsDNA, one strand shown
# Sequence of ELF4 (Q99607 whole entry): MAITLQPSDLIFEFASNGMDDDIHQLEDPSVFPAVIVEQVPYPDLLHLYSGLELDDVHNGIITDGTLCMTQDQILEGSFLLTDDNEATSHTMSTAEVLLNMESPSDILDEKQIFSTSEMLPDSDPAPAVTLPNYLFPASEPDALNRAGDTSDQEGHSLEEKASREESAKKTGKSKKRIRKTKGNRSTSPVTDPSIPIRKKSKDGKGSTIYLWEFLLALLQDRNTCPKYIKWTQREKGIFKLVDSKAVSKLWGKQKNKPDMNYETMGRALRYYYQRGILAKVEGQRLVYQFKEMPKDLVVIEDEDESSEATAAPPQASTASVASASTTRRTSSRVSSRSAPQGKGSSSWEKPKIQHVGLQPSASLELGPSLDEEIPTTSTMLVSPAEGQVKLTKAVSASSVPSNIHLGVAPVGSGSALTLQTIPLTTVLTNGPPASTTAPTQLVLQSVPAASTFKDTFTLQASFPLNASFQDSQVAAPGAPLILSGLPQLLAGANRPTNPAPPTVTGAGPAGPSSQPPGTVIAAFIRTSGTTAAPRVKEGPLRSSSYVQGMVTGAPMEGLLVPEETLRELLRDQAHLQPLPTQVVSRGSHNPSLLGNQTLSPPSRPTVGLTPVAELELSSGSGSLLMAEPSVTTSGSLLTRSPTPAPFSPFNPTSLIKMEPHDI
# Procedure, shortened: as §1
# ELK4 = target: T9, ELK4 (Homo sapiens, UniProt P28324-2 1-405); settings: protein: recombinant; tags: N-terminal GST; dsDNA, one strand shown
# T9 sequence: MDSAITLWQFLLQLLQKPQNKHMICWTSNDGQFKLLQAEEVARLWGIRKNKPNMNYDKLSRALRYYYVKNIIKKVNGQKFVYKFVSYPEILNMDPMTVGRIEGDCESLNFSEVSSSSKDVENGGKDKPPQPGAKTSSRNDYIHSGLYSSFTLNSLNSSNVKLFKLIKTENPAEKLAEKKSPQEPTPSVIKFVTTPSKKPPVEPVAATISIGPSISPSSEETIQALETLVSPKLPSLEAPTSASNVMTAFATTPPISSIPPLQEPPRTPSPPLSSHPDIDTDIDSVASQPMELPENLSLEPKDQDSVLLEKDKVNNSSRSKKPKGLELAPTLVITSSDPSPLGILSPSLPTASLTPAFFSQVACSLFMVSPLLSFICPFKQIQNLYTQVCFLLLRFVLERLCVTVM
# Procedure, shortened: as §1
# ETV2 = target: T10, ETV2 (Homo sapiens, UniProt O00321 1-342); settings: protein: recombinant; tags: N-terminal GST; dsDNA, one strand shown
# T10 sequence: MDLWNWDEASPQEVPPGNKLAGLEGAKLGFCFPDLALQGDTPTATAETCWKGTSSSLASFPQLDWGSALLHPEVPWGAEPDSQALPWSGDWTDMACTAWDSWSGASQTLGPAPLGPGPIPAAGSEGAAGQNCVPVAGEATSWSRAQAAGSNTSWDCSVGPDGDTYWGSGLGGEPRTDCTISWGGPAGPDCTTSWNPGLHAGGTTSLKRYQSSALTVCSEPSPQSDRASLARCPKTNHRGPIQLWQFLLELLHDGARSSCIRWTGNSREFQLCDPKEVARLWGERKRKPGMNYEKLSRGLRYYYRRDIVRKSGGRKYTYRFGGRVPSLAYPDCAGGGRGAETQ
# Procedure, shortened: as §1
# ELF3 = target: T11, ELF3 (Homo sapiens, UniProt P78545 1-371); settings: protein: recombinant; tags: N-terminal GST; dsDNA, one strand shown
# T11 sequence: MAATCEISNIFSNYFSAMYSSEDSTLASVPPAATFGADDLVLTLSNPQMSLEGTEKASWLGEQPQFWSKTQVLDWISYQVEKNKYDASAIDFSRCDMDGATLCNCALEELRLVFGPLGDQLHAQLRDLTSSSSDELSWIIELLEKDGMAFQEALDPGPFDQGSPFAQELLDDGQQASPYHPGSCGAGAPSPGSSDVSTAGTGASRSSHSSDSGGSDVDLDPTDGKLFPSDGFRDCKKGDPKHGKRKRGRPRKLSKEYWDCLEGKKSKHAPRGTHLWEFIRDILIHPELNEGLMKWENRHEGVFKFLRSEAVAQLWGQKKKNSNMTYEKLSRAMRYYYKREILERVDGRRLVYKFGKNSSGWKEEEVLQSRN
# Procedure, shortened: as §1
# CRX = CRX (Homo sapiens, UniProt O43186 1-299); settings: protein: recombinant; tags: N-terminal GST; dsDNA, one strand shown
# Sequence of CRX (O43186 whole entry): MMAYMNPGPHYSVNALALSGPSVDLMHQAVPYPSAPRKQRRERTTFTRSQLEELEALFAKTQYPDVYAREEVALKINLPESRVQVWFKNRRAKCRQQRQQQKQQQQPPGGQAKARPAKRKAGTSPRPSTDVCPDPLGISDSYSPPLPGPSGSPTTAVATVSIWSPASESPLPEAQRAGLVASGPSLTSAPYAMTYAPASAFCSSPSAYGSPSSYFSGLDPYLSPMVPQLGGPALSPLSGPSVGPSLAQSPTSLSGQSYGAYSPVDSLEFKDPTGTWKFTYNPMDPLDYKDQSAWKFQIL
# Procedure, shortened: as §1
# ETV1 = ETV1 (Homo sapiens, UniProt P50549 1-477); settings: protein: recombinant; tags: N-terminal GST; dsDNA, one strand shown
# Sequence of ETV1 (P50549 whole entry): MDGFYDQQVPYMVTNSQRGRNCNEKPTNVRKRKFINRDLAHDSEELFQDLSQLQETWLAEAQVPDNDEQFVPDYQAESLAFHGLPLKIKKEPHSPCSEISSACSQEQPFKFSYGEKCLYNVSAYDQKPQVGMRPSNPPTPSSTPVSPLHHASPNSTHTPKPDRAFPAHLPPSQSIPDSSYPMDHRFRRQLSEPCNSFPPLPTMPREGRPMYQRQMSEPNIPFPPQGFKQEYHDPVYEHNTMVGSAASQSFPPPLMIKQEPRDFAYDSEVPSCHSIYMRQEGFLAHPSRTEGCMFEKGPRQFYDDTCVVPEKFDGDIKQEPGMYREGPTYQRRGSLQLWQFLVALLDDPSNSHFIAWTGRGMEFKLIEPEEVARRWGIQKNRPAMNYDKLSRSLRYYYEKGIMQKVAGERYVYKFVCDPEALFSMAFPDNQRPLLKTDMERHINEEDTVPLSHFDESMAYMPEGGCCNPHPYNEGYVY
# Procedure, shortened: as §1
sequence,measurement,setting,value
TATCCG,binding signal,FLI1,"2.64 fold enrichment (6-mer frequency, TF over GST control)"
same,binding signal,ELK1,"2.53 fold enrichment (6-mer frequency, TF over GST control)"
same,binding signal,GABPA,"2.26 fold enrichment (6-mer frequency, TF over GST control)"
same,binding signal,ERG,"3.2 fold enrichment (6-mer frequency, TF over GST control)"
same,binding signal,ELF1,"2.38 fold enrichment (6-mer frequency, TF over GST control)"
same,binding signal,EHF,"2.48 fold enrichment (6-mer frequency, TF over GST control)"
same,binding signal,SPI1,"2.29 fold enrichment (6-mer frequency, TF over GST control)"
same,binding signal,SPIB,"2.8 fold enrichment (6-mer frequency, TF over GST control)"
same,binding signal,ELK3,"2.41 fold enrichment (6-mer frequency, TF over GST control)"
same,binding signal,FEV,"4.84 fold enrichment (6-mer frequency, TF over GST control)"
same,binding signal,ETV5,"2.85 fold enrichment (6-mer frequency, TF over GST control)"
same,binding signal,HSF1,"1.54 fold enrichment (6-mer frequency, TF over GST control)"
same,binding signal,SPIC,"2.38 fold enrichment (6-mer frequency, TF over GST control)"
same,binding signal,ELF4,"2.2 fold enrichment (6-mer frequency, TF over GST control)"
same,binding signal,ELK4,"2.29 fold enrichment (6-mer frequency, TF over GST control)"
same,binding signal,ETV2,"2.68 fold enrichment (6-mer frequency, TF over GST control)"
same,binding signal,ELF3,"2.33 fold enrichment (6-mer frequency, TF over GST control)"
same,binding signal,CRX,"1.95 fold enrichment (6-mer frequency, TF over GST control)"
same,binding signal,ETV1,"2.72 fold enrichment (6-mer frequency, TF over GST control)"
